Laboratory results published in PubChem BioAssay AID1508611 (The Scripps Research Institute Molecular Screening Center, 2020).
In all, about 6,700 compounds went through this assay and about 20 (0.3%) were called active.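 Rule for the calls: active = mean percent activation in the counterscreen above 29.09%; inactive = the rest.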 The full list was thinned out, with actives kept by preference.

Target: Glucose-dependent insulinotropic receptor (Homo sapiens) (UniProt Q8TDV5)
Assay: GPR119 activators in beta-arrestin cells, counter-screen for GPR151 activator project, cell-based, PathHunter beta-arrestin, luminescence, triplicate (AID 1508611);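 note: counterscreen on off-target GPR119 to flag nonselective hits from the GPR151 activator screen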
Conditions: 90 min, at 11.2 µM, hits give high values, 0 = compound-well median, 100 = enzyme-acceptor control

Chain of Glucose-dependent insulinotropic receptor (Homo sapiens) (Q8TDV5 whole entry, looked up): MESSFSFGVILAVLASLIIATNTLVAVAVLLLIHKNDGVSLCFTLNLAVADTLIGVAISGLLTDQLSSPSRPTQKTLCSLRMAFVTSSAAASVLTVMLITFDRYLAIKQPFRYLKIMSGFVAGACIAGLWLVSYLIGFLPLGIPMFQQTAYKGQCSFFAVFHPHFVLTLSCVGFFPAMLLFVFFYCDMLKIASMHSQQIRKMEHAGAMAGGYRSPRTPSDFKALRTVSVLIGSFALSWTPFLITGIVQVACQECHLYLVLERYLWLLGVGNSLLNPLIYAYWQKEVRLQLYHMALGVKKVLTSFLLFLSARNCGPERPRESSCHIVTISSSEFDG

SMILES	activation
c1ccc(-c2ccc(OCCCNCCN3CCOCC3)cc2)cc1	-6.67% (inactive)
CC(=O)Nc1nc(C(=O)Nc2nc(-c3sc(C)nc3C)cs2)cs1	13.5% (inactive)
COc1cc(Nc2ccnc(Nc3ccc(N4CCOCC4)cc3)n2)cc(OC)c1OC	31.6% (active)
CN(C)c1cccc(Nc2cc(C(=O)Nc3ccc(N4CCOCC4)cc3)ccn2)c1	-10.4% (inactive)
CC(C)CCSc1nc2c(c(=O)n1Cc1ccco1)C1(CCCCC1)Cc1ccccc1-2	-4.2% (inactive)
CCOc1ccc(/C=C2N=C(/C=C/c3cccc(Cl)c3Cl)OC\2=O)cc1	0.65% (inactive)
COc1ccc(C=C(C#N)C#N)c(CSc2ccccn2)c1	14.8% (inactive)
CCOC(=O)Cc1coc(NC(=O)c2ccc(Cl)cc2)n1	16.4% (inactive)
COc1ccc(C2(C)NC(=O)N(CC(=O)Nc3ccc4ccccc4c3)C2=O)cc1 (stereo not given)	5.1% (inactive)
COCCn1c(C)cc(C(=O)CSc2nnc(-c3ccccc3)o2)c1C	0.76% (inactive)
COCCNC(=S)N1CCN(c2ccccc2OC)CC1	-11.2% (inactive)
O=C(NCc1nnc(SCC(=O)N2N=C(c3cccs3)CC2c2ccc(F)cc2)n1Cc1ccccc1)c1cccc(F)c1 (stereo not given)	-10.8% (inactive)
COc1ccccc1C1CCCN1C(=O)C1CCN(c2nc(C)c3ccccc3n2)CC1 (stereo not given)	0.39% (inactive)
COc1ccccc1NC(=O)NCc1nc(-c2ccc(OC)c(OC)c2)no1	-3.49% (inactive)
CN1CC(=O)N2CCN(C(=O)OCc3ccccc3)C[C@@H]2C1=O	1.78% (inactive)
C=CCN1C(=O)CC(C(=O)OC)C12CCN(C1CCN(C(=O)OCC)CC1)CC2 (stereo not given)	-5.11% (inactive)
CCc1ccc(-c2ccc(C3CCC(CC)CC3)cc2)nc1 (stereo not given)	-6.15% (inactive)
CC(C(=O)NCCN1CCOCC1)n1c2ccccc2c2cn[nH]c(=O)c21 (stereo not given)	5.53% (inactive)
CCOC(=O)C1=C(CC)OC(N)=C(C#N)C1c1ccc(C(F)(F)F)cc1 (stereo not given)	-9.1% (inactive)
CCOc1cc(C2C3=C(CCCC3=O)NC3=C2C(=O)CCC3)cc(Br)c1OCC	8.25% (inactive)
CCCCc1ccc(N=Cc2nc(-c3cccc4ccccc34)oc2O)cc1	-7.98% (inactive)
N#Cc1ccc(N2CCN(CCCNC(=O)Nc3ccccc3)CC2)cc1	-8.24% (inactive)
COc1ccc(Br)cc1C(=O)NCC1COc2ccccc2O1 (stereo not given)	-9.64% (inactive)

SMILES	activation
C=CCn1c(=O)c2ccc(C(=O)NCc3ccc4c(c3)OCO4)cc2n(CC(N)=O)c1=O	5.23% (inactive)
Cc1cnc(Nc2ccc(N3CCOCC3)cc2)nc1NCc1cccc(C(F)(F)F)c1	15.3% (inactive)
CC(C)c1ccc(Nc2nccn3c(-c4cccc(CO)c4)cnc23)cc1	15.7% (inactive)
COc1ccc(C(=O)Nc2ccc(S(=O)(=O)NC(C)C)cc2)cc1	13.4% (inactive)
O=C(CSc1ccc(F)cc1)Nc1cccc2ccccc12	-0.98% (inactive)
CCC(C)Nc1nc2c(c(=O)[nH]c(=O)n2C)n1CC(O)COC(C)C (stereo not given)	-3.29% (inactive)
O=C(COc1ccc([N+](=O)[O-])cc1)Nc1ccc2oc(-c3cccc(F)c3)nc2c1	-7.11% (inactive)
Cc1ccc(-c2nnc(N3CCOCC3)c3ccccc23)cc1S(=O)(=O)N1CCN(C)CC1	-11.5% (inactive)
COc1ccccc1C(=O)N/C(=C\c1ccc2c(c1)OCO2)C(N)=O	4.53% (inactive)
Cc1ccc(S(=O)(=O)Cn2nnnc2CN2CCN(c3ccccc3F)CC2)cc1	8.39% (inactive)
O=S(=O)(c1ccc(F)cc1)N1CCN(CCCc2ccccc2)CC1	15.2% (inactive)
Cc1cccc(NC(=O)CSc2nc3[nH]ncc3c(=O)[nH]2)c1	0.57% (inactive)
Cc1ccc(C(C)C)c(OCCCn2ccnc2)c1	0.47% (inactive)
C#CCOc1ccc(Br)cc1/C=C1\NC(=S)N(C)C1=O	-3.86% (inactive)
OCCC1CN(Cc2ccc3cc(F)ccc3n2)CCN1C1CCCC1 (stereo not given)	11.7% (inactive)
O=C(O)COc1ccc(N2C(=O)C(=O)/C(=C(\O)c3ccccc3)C2c2ccc(Cl)cc2Cl)cc1 (stereo not given)	1.15% (inactive)
CCN(CC)c1nc(Nc2ccccc2)nc(Nc2ccccc2)n1	5.68% (inactive)
CCc1ccc(S(=O)(=O)NCCOc2cc(N3CCOCC3)ncn2)cc1	0.5% (inactive)
O=C(CCc1ccccc1)Nc1cccc(C(=O)N2CCOCC2)c1	-6.29% (inactive)
O=C(O)/C=C/c1ccccc1Cl	-5.81% (inactive)
O=C(N/N=C/c1cccc(Cl)c1Cl)c1cccs1	-19.1% (inactive)
O=C(COc1ccc(Br)cc1CO)NCC(F)(F)F	5.45% (inactive)
O=C(Nc1ccc(NC(=O)c2cccc3c(Br)cccc23)cc1)c1ccco1	16.8% (inactive)

SMILES	activation
COC(=O)CN1C=C(C(=O)OC)C(c2ccc(OC)c(O)c2)C(C(=O)OC)=C1	20.6% (inactive)
CC(C)C(=O)NC(C)c1nnc2n1CCN(Cc1ccc3cccnc3c1)CC2 (stereo not given)	6.65% (inactive)
CCCCOc1ccccc1CNCC	0.16% (inactive)
Cc1ccc(C2=NC(c3cc(Br)ccc3F)NC(c3cc(Cl)ccc3O)C2)cc1 (stereo not given)	6.67% (inactive)
Cc1nc2cc(C(=O)NCc3ccc4c(c3)OCO4)ccc2n1-c1ccc(OCc2ccccc2)cc1	-11.3% (inactive)
CCOC(=O)c1ccc2nc(NC(=O)CSc3nc4ccccc4[nH]3)sc2c1	6.61% (inactive)
Brc1cnc(NC2CCCCC2)nc1	4.03% (inactive)
C=CCSC1=C(C#N)C(c2ccc(Cl)cc2Cl)CC(=O)N1 (stereo not given)	-2.2% (inactive)
O=C(Cc1cccs1)NCCC1=CCCCC1	0.59% (inactive)
O=C(CCc1nnc(CCCCc2ccccc2)o1)N1CCC(N2CCSCC2)CC1	0.58% (inactive)
Cn1c(=O)c2c(nc(SCC(=O)O)n2Cc2ccc(F)cc2)n(C)c1=O	-2.28% (inactive)
COc1cccc(C2SCC(=O)N2c2cccc(C)c2)c1OC (stereo not given)	13.2% (inactive)
CCOC(=O)c1cc2cc(-c3c(C)oc4cc(OC(C)=O)ccc4c3=O)ccc2o1	-2.06% (inactive)
Cc1[nH][nH]c(=O)c1C(c1ccc(-c2ccc(F)cc2[N+](=O)[O-])o1)c1c(C)[nH][nH]c1=O	9% (inactive)
CC12CCC(C(=O)Nc3ncc(Cl)cc3Cl)(CC1=O)C2(C)C (stereo not given)	-5.44% (inactive)
CCC1C(=O)NCCN1Cc1ccc2c(c1)CN(Cc1c[nH]c3ccccc13)CCO2 (stereo not given)	-4.8% (inactive)
COc1ccc(-c2cc(N)n(S(=O)(=O)c3ccccc3)n2)c(OC)c1	-9.92% (inactive)
CC(C)(C)NC(=O)Cc1coc2ccc3ccccc3c12	-5.33% (inactive)
Cc1cc(Nc2ccc(F)cc2)n2cnnc2n1	-9.37% (inactive)
COCC(=O)Nc1c(I)c(C(=O)NCC(O)CO)c(I)c(C(=O)N(C)CC(O)CO)c1I (stereo not given)	-9.51% (inactive)
COc1ccc(OC)c(/C=N/n2nnnc2N)c1	-3.22% (inactive)
CN1C(=O)c2ccc(N3C(=O)c4cccc([N+](=O)[O-])c4C3=O)cc2C1=O	-8.76% (inactive)
O=C(CC1C(=O)NCCN1C(=O)c1ccc([N+](=O)[O-])cc1)Nc1cccc(Cl)c1 (stereo not given)	8.78% (inactive)

SMILES	activation
O=C(COc1ccc(CO)cc1)Nc1ccc(Cl)c(Cl)c1	-3.53% (inactive)
COC(=O)NNC(=S)Nc1cc(S(=O)(=O)N(C)C)ccc1C	-12.9% (inactive)
CCOc1ccccc1-c1cc(C(=O)N2CCOCC2)c2ccccc2n1	-4.4% (inactive)
CCC(=O)Nc1cc(C(=O)O)ccc1C	0.03% (inactive)
CN(CC(=O)Nc1cccc2c1CCCC2)S(=O)(=O)c1ccc(Cl)cc1	-16% (inactive)
COc1cc2nc(-c3cccc(C(C)=O)c3)nc(Nc3ccc(N4CCOCC4)cc3)c2cc1OC	1.25% (inactive)
O=C(Cn1c(=S)nc2ccccn21)N1CCc2ccccc2C1	4.38% (inactive)
O=C(Nc1cccc(N2CCC(NCc3ccon3)CC2)c1)c1cccnc1	18.2% (inactive)
O=[N+]([O-])c1ccc2ncnc(Nc3cccc(C(F)(F)F)c3)c2c1	9% (inactive)
CCN(CC)C(=O)C1CCCN(c2cccc(C(=O)NCCc3ccc(OC)cc3)n2)C1 (stereo not given)	-12.6% (inactive)
Cc1ccc[n+](-c2ncnc(N)c2[N+](=O)[O-])c1	-3.57% (inactive)
COc1ccc(-c2nnc(SCCC#N)o2)cc1	-4.81% (inactive)
COc1cc(/C=N/N=C2/NC(=O)CS2)ccc1OC(=O)c1ccccc1C	-7.49% (inactive)
CCN(CC)c1nc(Nc2cc(OC)c(OC)c(OC)c2)nc(N2CCOCC2)n1	-4.38% (inactive)
COc1ccc(OC)c(NC(=S)Nc2ccccn2)c1	-19.3% (inactive)
COc1ccc(OC)c(NC(=O)CN(c2cccc(C)c2C)S(C)(=O)=O)c1	-9.68% (inactive)
CC1(c2ccccc2NC(=O)c2ccc([N+](=O)[O-])cc2)CC1	0.99% (inactive)
CC(C)n1c(=O)[nH]c2c(C(N)=O)nc(-c3ccc(-c4ccccc4)cc3)nc21	8.53% (inactive)
COc1ccc(C(=O)Cc2cc3ccccc3oc2=O)c(OC)c1	-8.7% (inactive)
CCOc1ccc(NC(=O)COc2cccc(C)c2C)cc1	6% (inactive)
COc1cc(OC)cc(C(=O)Nc2ccc3c4c(cccc24)CC3)c1	9.11% (inactive)
